Source: PubChem (National Center for Advancing Translational Sciences (NCATS))
This is a sample that favours compounds with a hit; in the whole collection about 10% have one here.
BAZ2B block: qHTS Assay for Inhibitors of BAZ2B | Potency, µM (titrated, usually from 114 µM), for inactives: top-dose activity change, negative = inhibition, actives largely listed as inhibitors | Bromodomain adjacent to zinc finger domain protein 2B (Homo sapiens), Q9UIF8 | actives 4.4% (n = 360,000) | AlphaScreen BAZ2B-H3K14Ac peptide displacement; note: potency is the fitted concentration of half-maximal effect; % is set by controls: 0 for no effect and ±100 for the full control effect; nearly all actives have a fitted effect of over 60% in size
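Multi-concentration screen (max 110 uM) measuring displacement of acetylated histone H3 peptide from BAZ2B by AlphaScreen, using 50 nM protein, 50 nM peptide and 10 ug/mL streptavidin donor plus Ni-chelate acceptor beads.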
Six1-Eya2 inh: qHTS Assay for Inhibitors of the Six1/Eya2 Interaction. Homeobox protein SIX1 (Homo sapiens) + Protein phosphatase EYA2 (Homo sapiens), …. AlphaScreen GST-Six1/His-Eya2 binding, biochemical; active compounds read low. activity change, % (concentration not given with the values). actives 0.56% (n = 360,000). AID 651725, 2012; in the data active = activity change below about -65%; inconclusive = mostly about -30% to -63%; note: % is set by controls: 0 for no effect and ±100 for the full control effect
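AlphaScreen with GST-Six1 and His-Eya2 (5X mix: 250 nM and 500 nM), glutathione donor and nickel acceptor beads; buffer 50 mM Tris pH 8.0, 300 mM NaCl, 1 mM TCEP; 1 h at 37 C in the dark.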
HP1b chromo inh: HTS for Inhibitors of HP1-beta Chromodomain Interactions with Methylated Histone Tails | Chromobox protein homolog 1 (Homo sapiens), P83916 | AlphaScreen HP1-beta / biotin-H3K9me3 peptide binding | Potency, µM (doses to about 114 µM), for inactives: at the highest dose activity change, negative = inhibition, actives largely listed as inhibitors | actives 0.56% (n = 390,000) | AID 540317, 2011; note: potency is the fitted concentration of half-maximal effect; nearly all actives have a fitted effect of over 70% in size
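HP1-beta protein (50 nM final) preincubated 30 min at room temperature with biotinylated H3(1-18)K9me3 peptide (50 nM) in PBS pH 7.4, 0.01% Tween-20, then compound added for 30 min. AlphaScreen streptavidin donor/nickel chelate acceptor beads (10 ug/mL final), 30 min dark, luminescence read.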
G9a block: qHTS Assay for Inhibitors of Histone Lysine Methyltransferase G9a | Histone-lysine N-methyltransferase EHMT2 (Homo sapiens), Q96KQ7 | G9a H3K9 monomethylation, AlphaScreen, 2 h | Potency, µM (top dose mostly 102 µM), for inactives: at the top dose activity, negative = inhibition, most hits filed as inhibitors | actives 8.8% (n = 350,000); note: potency is the fitted concentration of half-maximal effect; % is set by controls: 0 for no effect and ±100 for the full control effect; nearly all actives have a fitted effect of over 75% in size
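G9a (20 nM) was preincubated 15 min with compound, then reacted 2 h at room temperature with 500 nM biotin-H3K9 peptide and 20 µM SAM. Monomethyl-H3K9 detected by AlphaScreen using anti-H3K9me1 antibody.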
JMJD2A Tudor: qHTS Assay for Inhibitors of JMJD2A-Tudor Domain | AlphaScreen JMJD2A-Tudor / H3K4me3 peptide binding | Lysine-specific demethylase 4A (Homo sapiens), O75164 | AID 504339, 2011 | actives 4.4% (n = 390,000) | Potency, µM (top dose mostly 114 µM), for inactives: at the top dose activity change, negative = inhibition, most hits filed as inhibitors; note: potency is the fitted concentration of half-maximal effect; % is set by controls: 0 for no effect and ±100 for the full control effect; nearly all actives have a fitted effect of over 50% in size
CtBP-E1A blk: qHTS Assay for Inhibitors of the CtBP/E1A Interaction; CtBP / adenovirus E1A interaction (AlphaScreen); AID 651724, 2012; activity change, % (no concentration beside the values); actives 0.49% (n = 340,000); AlphaScreen GST-E1A/His-CtBP binding, 1536-well; active compounds read low; in the data active = activity change below about -65%; inconclusive = mostly about -30% to -63%; note: % is set by controls: 0 for no effect and ±100 for the full control effect
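AlphaScreen with 125 nM GST-E1A and 125 nM His-CtBP (5X stocks) in Tris pH 8.0, 300 mM NaCl, BSA, Tween 20, TCEP. Compounds preincubated 2 h at 37 deg C, then glutathione donor/nickel acceptor beads added for 1 h at 37 deg C in dark.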
An asterisk follows results filed as active; ? = inconclusive; / = no result shown; [ ] = another dose, or the depositor's remark. Unless noted, calls come from the whole dose curve; as a rule, active = well fitted inhibition curve with a large enough effect; inconclusive = small, poorly fitted or top-dose-only effect; inactive = no such curve, though single readings can be large or run the other way.

SMILES | BAZ2B block | Six1-Eya2 inh | HP1b chromo inh | G9a block | JMJD2A Tudor | CtBP-E1A blk
Cc1cccc(NC(=O)c2cc([N+](=O)[O-])ccc2N2CCCCC2)n1 | -36% | 2 | -6% | ? | ? | 3
COc1ccc(OC)c(-c2nnc(NC(=O)C(C)Sc3nncn3C)s2)c1 (stereo unspecified) | -5% | -13 | 34% | 32µM* | 1% | -12
Cc1ccc(Sc2c([N+](=O)[O-])ncn2C)cc1 | 2%[57.1 µM] | -5 | 6% | 50% | -5%[57.1 µM] | -13
COc1ccc(-c2ccc3c(N)c(C(=O)c4ccc(OC)c(OC)c4)sc3n2)cc1 | -26% | 28 | 8% | 2.8µM* | ? | 5
O=c1[nH]n2c(=O)c3c([nH]c2c1N=Nc1cccc(C(F)(F)F)c1)CCCC3 | -36% | ? | -37% | -16%[59 µM] | ? | -23
CC(C)(C)c1ccc(OCC(=O)NNC(=S)NC(=O)c2ccccc2[N+](=O)[O-])c(Br)c1 | -26% | -19 | ? | 45µM* | ? | -1
COc1cc(-c2n[nH]c(=S)n2-c2ccc(Br)cc2)cc(OC)c1OC | -1% | 0 | 15% | / | 50µM* | 4
CCS(=O)(=O)NCCNc1ccc([N+](=O)[O-])cc1 | -20% | -4 | 34% | 32%[12.7 µM] | -9% | 5
Cc1nc(-c2ccccc2)sc1C(=O)O | -23% | 4 | -9% | ? | ? | 7
CC1=C(SCCC#N)S/C(=C2\SC(C)=C(SCCC#N)S2)S1 | -32% | -78* | ? | 1.3µM* | 56µM* | -5
CCOC(=O)c1c(S(=O)(=O)N2CCC(C(=O)Nc3cccc(C#N)c3)CC2)c(C)n(C)c1C | -8% | / | 12% | -5%[59 µM] | -16% | /
CCOc1ccc(/C=C2/SC(=S)N(C(C(=O)O)c3ccccc3)C2=O)cc1OCC (stereo unspecified) | 79µM* | 8 | ? | 45µM* | ? | -19
CCOC(=O)c1c(Nc2cccc(C)c2)nnc(-c2ccccc2)c1-c1ccccc1 | ? | / | 1% | ? | ? | /
N#Cc1c(=O)c2nc(NCc3ccccc3)ncc2n2ccccc12 | ? | -66* | 43% | -21%[12.7 µM] | 50µM* | ?
CCOC(=O)C1(Cc2ccccc2C)CCCN(C(=O)c2cc(C3CC3)[nH]n2)C1 (stereo unspecified) | -14% | -2 | 47% | 5% | -2% | 4
O=C(N/C=C/c1ccco1)NCc1ccccc1 | 45µM* | -24 | -12% | 25µM* | 79µM* | ?
CC(C)c1ccc(S(=O)(=O)Nc2ccc(N3CCOCC3)cc2)cc1 | 45µM* | -16 | -1% | ? | -32% | 9
O=S(=O)(c1ccc(F)cc1)N1CCC(N2CCCCCC2)CC1 | ? | 6 | ? | ? | ? | -7
CCN1/C(=C2\C(=O)N(C)C(=S)N2C)C=Cc2ccccc21 | 50µM* | ? | ? | 10µM* | -35% | -23
Cc1ccc(S(=O)(=O)N2CCCOC2CNC(=O)C(=O)NCCCn2ccnc2)cc1 (stereo unspecified) | 50µM* | -25 | 21% | -27%[59 µM] | -23% | -16
Cc1cccc(NC(=O)c2cnc3sc(N4CCCC4)nn3c2=O)c1C | 4% | / | 50% | 10%[59 µM] | 1% | /
CN(C)c1ccc(S(=O)(=O)NCC(=O)NCc2ccccc2)cc1[N+](=O)[O-] | ? | 8 | -5% | 45µM* | ? | /
COc1ccc(-n2cc(-c3ccc(Br)cc3)[nH]c2=S)cc1 | ? | 0 | 26% | -20% | -11% | -24
COCCCn1c(=S)[nH]c2sc3c(c2c1=O)CCCS3 | ? | 12 | 27% | 4.5µM* | -18% | 5
CCCCOc1ccc(-c2nc(=S)[nH][nH]2)cc1 | -7% | -3 | 3% | 1.3µM* | -19% | 0
SMILES | BAZ2B block | Six1-Eya2 inh | HP1b chromo inh | G9a block | JMJD2A Tudor | CtBP-E1A blk
CCC(=O)NCc1c(C)c(C)n(Cc2ccccc2)c1-n1cccc1 | -30% | -8 | 10% | ? | -30% | 0
COc1ccc(NC(=O)Nc2cccs2)cc1OC | ? | -7 | -24% | 45µM* | ? | 0
CN(C)C=NC(=O)c1cc(C(=O)c2ccc(Cl)cc2Cl)c[nH]1 | -13% | -5 | 26% | -14%[59 µM] | -10% | 6
Cc1ccc2[nH]c(CSc3nnc(C)s3)cc(=O)c2c1 | 6% | / | 16%[57 µM] | ? | -13% | /
Cc1nc2cc(-c3ccsc3-n3c(C)ccc3C)[nH]n2c(=O)c1Cl | 50µM* | -78* | -19% | ? | ? | ?
CN1CCN(CCCN(Cc2ccco2)C(=S)Nc2ccc(Cl)cc2)CC1 | 10% | -2 | 15% | -41% | -23% | -6
CC(=O)c1cccc(S(=O)(=O)N2CCCC(c3nc(-c4ccc(C)o4)no3)C2)c1 (stereo unspecified) | -29% | -4 | 3% | 4µM* | -23% | -6
C[N+]1(CC#CC(O)(c2ccccc2)c2ccccc2)CCCC1 | -32% | 5 | 5% | 8.9µM* | ? | 2
O=C(CCCCC(=O)NN=Cc1ccccc1O)NN=Cc1ccccc1O | / | -15 | 50% | / | -15% | -13
Clc1cccc(OCCN2CCN(CCOc3cccc(Cl)c3)CC2)c1 | ? | -18 | -6% | ? | ? | -11
CCOC(=O)c1c(C)c(C(=O)Nc2ccc(N(C)C)cc2)c(C)n1CC | ? | -27 | -10% | 2µM* | ? | -7
CCOc1ccccc1CNC(=O)CCc1cn(Cc2ccc(Cl)cc2)c2ccccc12 | -17% | / | 41% | -6%[59 µM] | -1% | /
CC1CCCCN1CCCNc1ccc(C(CC(N)=O)NC(=O)Cc2cccc3ccccc23)cc1[N+](=O)[O-] (stereo unspecified) | -10% | -3 | 32% | / | -22% | 3
C=CCSc1nnc(-c2cc3c(C(F)(F)F)nn(C)c3s2)n1C | 1% | -10 | 46% | 71µM* | 10% | -2
COc1cc(-c2cc3nc(NC4CCCCC4)ccn3n2)cc(OC)c1OC | / | -11 | / | / | / | -7
ClC(Cl)(c1nnnn1-c1ccccc1)c1nnnn1-c1ccccc1 | 56µM* | 12 | ? | 0.56µM* | 20µM* | 13
